# Laboratory results from paper PMC5540273 (PLoS ONE, 2017).
# Legend:
# [1] = tested on: PIKFYVE
# [2] = tested on: PRKD1
# [3] = tested on: PRKD2
# [4] = tested on: PRKD3
# [5] = tested on: T1, PRKR
# T1 construct: gene EIF2AK2
# [6] = tested on: PIP5K1C
# [7] = tested on: T2, PIP5K2C
# T2 construct: gene PIP4K2C
# [8] = tested on: PLK1
# [9] = tested on: PLK2
# [10] = tested on: PLK3
# [11] = tested on: RIPK2
# [12] = tested on: RIOK1
# [13] = tested on: PIK3CG
# [14] = tested on: T3, PIK4CB
# T3 construct: gene PI4KB
# [15] = tested on: PRKCI
# [16] = tested on: PIP5K1A
# [17] = tested on: PRKX
# [18] = tested on: RIOK3
# [19] = tested on: PRKCH
# [20] = tested on: PRKCD
# 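Note: kd values determined as follow-up on hits from a single-replicate KINOMEscan panel screen.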
compound,measurement,setting,value
Cc1cccc(-c2nc(Nc3ccc4c(cnn4C)c3)c3ccccc3n2)n1 [GW876731],Kd,[1],380 nM
same,Kd,[2],7.2 nM
same,Kd,[3],12 nM
same,Kd,[4],13 nM
O=C1NC(=O)C(c2ccccc2)=C1Nc1cccc(O)c1 [SB-390534],Kd,[5],> 10000 nM
COc1cc2ncn(-c3cc(OCc4ccncc4Br)c(C(N)=O)s3)c2cc1OC [GW854278],Kd,[6],610 nM
same,Kd,[7],330 nM
same,Kd,[8],1.1 nM
same,Kd,[9],1.4 nM
same,Kd,[10],9.4 nM
COc1cc2nccc(Nc3cccc(Oc4ccccc4)c3)c2cc1OC.Cl [GW284543],Kd,[11],440 nM
COc1ccc(Nc2nccc(N3CCC(NS(=O)(=O)c4ccc(NC(C)=O)cc4)C3)n2)cc1 (stereo not drawn) [GSK1379729],Kd,[11],> 10000 nM
COc1cc2ncn(-c3cc(OCCCc4ccccc4)c(C(N)=O)s3)c2cc1OC [GSK205189],Kd,[9],34 nM
same,Kd,[10],120 nM
Cc1ccc(Oc2ccc(Nc3ncnc4cc[nH]c34)cc2C)cn1,Kd,[12],> 10000 nM
Nc1ncnc2c1ncn2-c1cccc(F)c1 [SKF-97560],Kd,[11],> 10000 nM
COc1ccc(-c2cc3c(C)nc(N)nc3n([C@H]3CC[C@H](O)CC3)c2=O)cn1,Kd,[13],0.32 nM
same,Kd,[14],25 nM
COc1ccc(-c2cc3c(C)nc(N)nc3n([C@H]3CC[C@H](OCCO)CC3)c2=O)cn1,Kd,[14],46 nM
COc1cccc(C2=C(Nc3cccc(C(=O)O)c3)C(=O)NC2=O)c1 [SB-390770],Kd,[15],> 10000 nM
C[C@@H]1CC[C@H](C(=O)NC2CCCCC2)CN1c1cc(-c2ccc3c(N)n[nH]c3c2)nc(N)n1 [GSK2291363],Kd,[16],440 nM
same,Kd,[17],460 nM
same,Kd,[12],210 nM
same,Kd,[18],150 nM
COc1cc2ncn(-c3cc(OCc4ccncc4)c(C(N)=O)s3)c2cc1OC [GSK336313],Kd,[8],110 nM
same,Kd,[9],41 nM
Cc1ccccc1COc1cc(-n2cnc3cc(Cl)ccc32)sc1C(N)=O [GW813349],Kd,[8],19 nM
same,Kd,[9],68 nM
same,Kd,[10],99 nM
CCC(=O)c1c(-c2ccccc2)c2cc(Cl)ccc2c(=O)n1Cc1cc(S(C)(=O)=O)n(CC(N)=O)n1,Kd,[19],> 10000 nM
Nc1nc(-c2ccccc2F)c(-c2ccnc3ccccc23)s1 [GW560459],Kd,[11],> 10000 nM
COc1cc2ncn(-c3cc(OCc4ccc(S(C)(=O)=O)cc4)c(C(N)=O)s3)c2cc1OC [GW869979],Kd,[8],14 nM
same,Kd,[9],5.9 nM
same,Kd,[10],100 nM
Cc1cc(Nc2nc(-c3cccc(C)n3)nc3ccccc23)ccn1 [GW872411],Kd,[2],6.1 nM
same,Kd,[3],9.4 nM
COc1cc(Nc2nccc(N3CCC(NC(=O)C4COc5ccccc5O4)C3)n2)cc(OC)c1OC (stereo not drawn) [GSK1379761],Kd,[7],670 nM
FC(F)(F)c1ccc(-c2ncn(CCCN3CCOCC3)c2-c2ccncc2)cc1 [SB-217780],Kd,[20],> 10000 nM
CCS(=O)c1ccc(-c2coc3ccc(-c4nnc(C)o4)cc23)cc1 (stereo not drawn),Kd,[7],85 nM
